Results reported in the supplement of paper PMC3334620.
Whole data set: some 33,000 sequences, median “E-score (-0.5 to 0.5)” near -0.0034, cut for the highest 2% near 0.25. For the sample, the highest values were picked, then their nearest neighbours and some sequences at random.

Target: T1, Yap3 (UniProt P38749)
T1 sequence: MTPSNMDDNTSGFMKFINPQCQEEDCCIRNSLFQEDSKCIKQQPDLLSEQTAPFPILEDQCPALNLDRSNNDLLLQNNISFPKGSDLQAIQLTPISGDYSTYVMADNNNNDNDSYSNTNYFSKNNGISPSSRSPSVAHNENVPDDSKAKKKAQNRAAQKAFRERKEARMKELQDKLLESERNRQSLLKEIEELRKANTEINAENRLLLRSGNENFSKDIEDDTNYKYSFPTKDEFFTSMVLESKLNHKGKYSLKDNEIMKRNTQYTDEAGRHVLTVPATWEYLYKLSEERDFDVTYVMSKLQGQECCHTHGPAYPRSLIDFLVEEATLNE
Assay: PBM E-score (8-mer binding enrichment) (E-score (-0.5 to 0.5)); higher = stronger / more preferred TF binding
Details: protein concentration: 100 nM; construct: GST-full length
Outline: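 GST-tagged yeast TFs (full-length or DNA-binding domain) were made by PURExpress in vitro transcription/translation and applied at about 100-200 nM to universal all-10-mer Agilent arrays. The arrays were made double-stranded by primer extension, on fresh or once-stripped slides. Bound protein was detected with fluorescent anti-GST, and scans were normalised with masliner. Each ungapped eight-base word, pooled with its reverse complement, received an E-score (modified Wilcoxon-Mann-Whitney statistic) from the Universal PBM Analysis Suite.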

| Sequence | PBM E-score |
| --- | --- |
| GAGAGAAA | 0.0853 |
| ACGCACGT | -0.206 |
| GATATTAA | 0.212 |
| CTACGGAA | 0.068 |
| GTAGTTAA | 0.142 |
| ACACGTAA | 0.217 |
| GGTAATAC | 0.208 |
| CGGAAATC | 0.12 |
| ACGCTGAA | -0.00885 |
| ATTACACG | 0.0795 |
| ATTTATTA | 0.277 |
| AAAAATTG | 0.0568 |
| GCCCGTAC | -0.155 |
| AATATTTC | 0.154 |
| GAATGTAA | 0.221 |
| GGTTAATA | 0.0683 |
| CTTTGATC | -0.0556 |
| CTTCACTC | 0.0393 |
| ACCAAAAC | 0.104 |
| GGATATTA | 0.0994 |
| AACTTCGG | 0.13 |
| ACTAGCAT | -0.0172 |
| CGTGACAG | -0.154 |

| Sequence | PBM E-score |
| --- | --- |
| AGTTATTC | 0.096 |
| ACTAAGTG | -0.00977 |
| AGACAATG | 0.0142 |
| AGCCCGCA | -0.123 |
| CGGGGTAC | -0.251 |
| CCAATGCC | -0.162 |
| CCATAATC | 0.144 |
| CATTTTAA | 0.219 |
| AATGTATG | 0.0768 |
| ACGGAGAT | -0.0531 |
| AGACATCC | -0.152 |
| AGAGAACA | 0.206 |
| ATTTAACG | 0.204 |
| GGATGATA | 0.122 |
| AAAATAGT | 0.12 |
| AATTTAAT | 0.261 |
| GCCAAGAC | -0.195 |
| CCTCAGGC | -0.249 |
| ATTACGGA | 0.295 |
| AATTACTG | 0.218 |
| ACATCCTC | -0.0125 |
| AAACTAAG | 0.186 |
| CTCATTAA | 0.0548 |

| Sequence | PBM E-score |
| --- | --- |
| GTAATGGA | 0.288 |
| AGAACAAG | 0.205 |
| AGTTAATC | 0.0976 |
| CCTGGTGC | -0.102 |
| CACAGTAA | 0.265 |
| ATTATATC | 0.16 |
| GCAGTGAA | 0.225 |
| AGAGAAAA | 0.0508 |
| GTCAGTTA | 0.113 |
| ATTCCTTG | -0.113 |
| CATCAACA | 0.255 |
| ATTATCAG | 0.0829 |
| GGCGGTGA | 0.132 |
| AGTAATAA | 0.254 |
| TTACATAA | 0.416 |
| AAGTTATT | 0.174 |
| CACTACTG | 0.0352 |
| ATGGCACC | -0.14 |
| CGAGAGGC | -0.258 |
| TAGGTAGA | 0.076 |
| ATAATTTG | 0.294 |
| GCATAAGA | 0.0573 |
| CATAATCA | 0.271 |

| Sequence | PBM E-score |
| --- | --- |
| CATAAGTC | 0.112 |
| CGCTGTCA | -0.151 |
| CATGCTTC | -0.024 |
| CTTATGAA | 0.0398 |
| AATTATAG | 0.234 |
| CTCCGTGA | -0.0971 |
| ACTAACAG | 0.315 |
| ATAAAATA | 0.298 |
| ATGTAAGG | 0.129 |
| CTGCATTA | -0.0676 |
| ACCCCCAT | -0.246 |
| CATAGAAA | 0.268 |
| ATTACAGC | -0.046 |
| GCCTAACC | -0.151 |
| CGTAATGC | 0.203 |
| GAACGCTC | -0.11 |
| AGTATTTA | 0.16 |
| ACGCAAGT | -0.0875 |
| GTTATAAA | 0.283 |
| AATAAGAA | 0.269 |
| AGAAATTA | 0.202 |
| AAATAGAA | 0.0373 |
| CCTATTAC | 0.176 |

| Sequence | PBM E-score |
| --- | --- |
| GCGCGCTA | 0.257 |
| ACAATTAG | -0.0417 |
| AATGTGAC | 0.145 |
| CGATAGAA | 0.0788 |
| GCAAAACC | -0.0668 |
| AATATGGA | 0.123 |
| CTAAATTA | 0.212 |
| CTACTCTC | -0.0538 |
| GTAATCTA | 0.319 |
| GGAATTAA | 0.233 |
| ACCAGGAG | -0.207 |
| CTAATACA | 0.25 |
| GCGATGAC | 0.0826 |
| ACCCAGAA | 0.158 |
| CTTTATTA | 0.199 |
| ACTATTAT | 0.123 |
| TATTACCA | 0.196 |
| CCTTATGA | 0.113 |
| CCTAGACC | -0.146 |
| AATACACT | 0.259 |
| ATTTAGCC | 0.0798 |
| GCTTACTA | 0.237 |
| GCAAAGAA | 0.0916 |

| Sequence | PBM E-score |
| --- | --- |
| CTCTTTGC | 0.00066 |
| GTTACGTA | 0.182 |
| AATAATGC | 0.216 |
| ATTTATTC | 0.212 |
| AACATAAC | 0.269 |
| AATATGAT | 0.279 |
| CTTGTTAC | 0.0269 |
| ATTATCTC | 0.268 |
| CTATTACC | -0.0641 |
| AAAAAAAC | 0.151 |
| GTATTATA | 0.329 |
| GGTCAGTA | -0.139 |
| AGCGTCGA | 0.124 |
| ACAGGTCG | -0.0506 |
| GAAAAATA | 0.114 |
| AGTGCCTC | -0.229 |
| ACTAATCA | 0.255 |
| ACGCGCTA | 0.0658 |
| AGTGGTAC | 0.0484 |
| TTAAATAA | 0.155 |
| ACGTAGTC | -0.262 |
| CAGCGAAG | -0.16 |
| AATTTGAA | 0.131 |

| Sequence | PBM E-score |
| --- | --- |
| GACAACAC | 0.00619 |
| ACAACCAG | 0.0808 |
| CCCAAAGG | -0.2 |
| AAACCCGA | 0.261 |
| CTGACTTA | 0.16 |
| ACGCGCGC | 0.181 |
| CTTGGTGC | -0.023 |
| AAAGATGA | 0.144 |
| GTTGTTAA | 0.298 |
| GCATATGA | 0.214 |
| ATTATTTA | 0.289 |
| AAAAATTT | 0.145 |
| CGTAATTA | 0.335 |
| ATCTCTGC | 0.0777 |
| CAAAACGA | 0.133 |
| ACGGCAAG | 0.1 |
| ATGAAAAG | 0.122 |
| TAAATTTA | 0.26 |
